Source: the supplement of paper PMC8866396
± gives the standard deviation of the averaged measurements.

These molecules were tested on IL-6-GFP PC-9GR (assay: cell viability (CCK-8 OD) relative to DMSO control (fraction of control); higher = more viable cells). Conditions: compound concentration: 10 uM; treatment time: 48 h.
Method in brief: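 A purchased 510-compound library was screened at a final 10 μM for 48 h against PC-9 and PC-9GR lung cancer cells overexpressing IL-6-GFP via a lentiviral construct, seeded at 3000 cells/well in 96-well plates. GFP imaging was done on a parallel plate set. For viability, CCK-8 absorbance was recorded and each well's optical density was divided by that of the vehicle control well. There were two independent replicates.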
`CCC1(O)C(=O)OCc2c1cc1n(c2=O)Cc2cc3c(CN(C)C)c(O)ccc3nc2-1` (stereo not given) [Topotecan] showed a cell viability of 0.333 ± 0.19.
In the case of `COc1c(-c2ccc3cc(NS(C)(=O)=O)ccc3c2)cc(-n2ccc(=O)[nH]c2=O)cc1C(C)(C)C` [Dasabuvir(ABT-333)], the cell viability is reported as 0.7838 ± 0.0059.
With `CC(=O)Oc1cccc2c1C(=O)c1c(OC(C)=O)cc(C(=O)O)cc1C2=O` [Diacerein] the cell viability was 1.14 ± 0.39.
In the case of `FC(F)(F)c1ccc(CNc2ccc(Cc3c[nH]c4ncc(Cl)cc34)cn2)cn1` [Pexidartinib (PLX3397)], the cell viability is reported as 0.789 ± 0.2.
Molecule `CC(=O)OC(C)C(C)C(=O)OCC12C3CC4(C)C(=CCC5C6(C)CCC(OC7OC(C(=O)[O][Na])C(OC8OC(CO)C(O)C(O)C8O)C(O)C7OC7OCC(O)C(O)C7O)C(C)(CO)C6CCC54C)C1CC(C)(C)C(O3)C2O` (stereo not given) [Sodium Aescinate] has a cell viability of 0.632 ± 0.25.
Work on `Cl.O=C(OCC(O)CO)c1ccccc1Nc1ccnc2cc(Cl)ccc12` (stereo not given) [Glafenine HCl] yielded a cell viability of 1.04 ± 0.32.
`CC1CC2C3CCC4=CC(=O)C=CC4(C)C3(F)C(O)CC2(C)C1(O)C(=O)CO` (stereo not given) [Betamethasone] showed a cell viability of 1.24 ± 0.11.
Work on `CCCC(=O)OC1(C(=O)CO)CCC2C3CCC4=CC(=O)CCC4(C)C3C(O)CC21C` (stereo not given) [Hydrocortisone butyrate] yielded a cell viability of 0.857 ± 0.11.
Work on `Cn1nnc2c(C(N)=O)ncn2c1=O` [Temozolomide] yielded a cell viability of 1.18 ± 0.04.
For `CC1(C)OC2CC3C4CC(F)C5=CC(=O)C=CC5(C)C4(F)C(O)CC3(C)C2(C(=O)CO)O1` (stereo not given) [Fluocinolone Acetonide], the cell viability was 1.26 ± 0.091.
